Screening results: PubChem, National Center for Advancing Translational Sciences (NCATS)
Shown are actives, neighbours in structure and some others; about 12% of the full set was active somewhere.
G9a block: qHTS Assay for Inhibitors of Histone Lysine Methyltransferase G9a; Histone-lysine N-methyltransferase EHMT2 (Homo sapiens), Q96KQ7; G9a H3K9 monomethylation, AlphaScreen, 2 h; Potency, µM (titrated, usually from 102 µM), inactives show top-dose activity, negative = inhibition, actives largely listed as inhibitors; 8.8% of 350,000 active; also: % is scaled to controls: 0 for no effect and ±100 for the full control effect; nearly all actives have a fitted effect of over 75% in size
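Using a bead-based AlphaScreen, monomethylated H3K9 product from 2 h room-temperature reactions (G9a 20 nM, peptide 500 nM, SAM 20 uM) was detected with 0.5 ug/mL rabbit anti-H3K9me1 antibody.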
JMJD2A Tudor inh: qHTS Assay for Inhibitors of JMJD2A-Tudor Domain. Lysine-specific demethylase 4A (Homo sapiens), O75164. AlphaScreen JMJD2A-Tudor / H3K4me3 peptide binding. Potency, µM (top dose mostly 114 µM), for inactives: top-dose activity change, negative = inhibition, most hits filed as inhibitors. 4.4% of 390,000 active. AID 504339, 2011; also: % is scaled to controls: 0 for no effect and ±100 for the full control effect; nearly all actives have a fitted effect of over 50% in size
Sfp PPTase inh: qHTS Assay for Inhibitors of Bacillus subtilis Sfp phosphopantetheinyl transferase (PPTase); Biochemical Sfp PPTase activity, qHTS; 3.5% of 310,000 active; AID 1490, 2009; 4'-phosphopantetheinyl transferase ffp (Bacillus subtilis), Q9F4F7; Potency, µM, for the others: largest response in the series, negative = inhibition, hits mostly inhibitors;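 also: the enzyme is Sfp with the accession as filed and its product quenches rhodamine fluorescence; 0% = enzyme reaction without inhibitor and -100% = no enzyme wells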
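Reaction rates are the 30-min fluorescence difference (ex 525, em 598 nm) in wells containing 15 nM Sfp, 5 uM rhodamine-CoA and 12.5 uM BHQ-2-YbbR at pH 7.6 with 10 mM MgCl2.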
HP1b chromo inh: HTS for Inhibitors of HP1-beta Chromodomain Interactions with Methylated Histone Tails; AlphaScreen HP1-beta / biotin-H3K9me3 peptide binding; Potency, µM (top dose mostly 114 µM), inactives show top-dose activity change, negative = inhibition, actives largely listed as inhibitors; 0.56% of 390,000 active; also: nearly all actives have a fitted effect of over 70% in size
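AlphaScreen: HP1-beta (50 nM) preformed 30 min with biotin-H3(1-18)K9me3 peptide (50 nM) in PBS pH 7.4, 0.01% Tween-20. Compound added for 30 min at RT, then streptavidin donor/nickel chelate acceptor beads (10 ug/mL) for 30 min.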
BAZ2B block: qHTS Assay for Inhibitors of BAZ2B. AlphaScreen BAZ2B-H3K14Ac peptide displacement. Potency, µM (doses to about 114 µM), without a hit: at the top dose activity change, negative = inhibition, usual class: inhibitors. Bromodomain adjacent to zinc finger domain protein 2B (Homo sapiens), Q9UIF8. 4.4% of 360,000 active; also: % is scaled to controls: 0 for no effect and ±100 for the full control effect; nearly all actives have a fitted effect of over 60% in size
Target sequence (Q9UIF8 whole entry, looked up, the tested form may be a part): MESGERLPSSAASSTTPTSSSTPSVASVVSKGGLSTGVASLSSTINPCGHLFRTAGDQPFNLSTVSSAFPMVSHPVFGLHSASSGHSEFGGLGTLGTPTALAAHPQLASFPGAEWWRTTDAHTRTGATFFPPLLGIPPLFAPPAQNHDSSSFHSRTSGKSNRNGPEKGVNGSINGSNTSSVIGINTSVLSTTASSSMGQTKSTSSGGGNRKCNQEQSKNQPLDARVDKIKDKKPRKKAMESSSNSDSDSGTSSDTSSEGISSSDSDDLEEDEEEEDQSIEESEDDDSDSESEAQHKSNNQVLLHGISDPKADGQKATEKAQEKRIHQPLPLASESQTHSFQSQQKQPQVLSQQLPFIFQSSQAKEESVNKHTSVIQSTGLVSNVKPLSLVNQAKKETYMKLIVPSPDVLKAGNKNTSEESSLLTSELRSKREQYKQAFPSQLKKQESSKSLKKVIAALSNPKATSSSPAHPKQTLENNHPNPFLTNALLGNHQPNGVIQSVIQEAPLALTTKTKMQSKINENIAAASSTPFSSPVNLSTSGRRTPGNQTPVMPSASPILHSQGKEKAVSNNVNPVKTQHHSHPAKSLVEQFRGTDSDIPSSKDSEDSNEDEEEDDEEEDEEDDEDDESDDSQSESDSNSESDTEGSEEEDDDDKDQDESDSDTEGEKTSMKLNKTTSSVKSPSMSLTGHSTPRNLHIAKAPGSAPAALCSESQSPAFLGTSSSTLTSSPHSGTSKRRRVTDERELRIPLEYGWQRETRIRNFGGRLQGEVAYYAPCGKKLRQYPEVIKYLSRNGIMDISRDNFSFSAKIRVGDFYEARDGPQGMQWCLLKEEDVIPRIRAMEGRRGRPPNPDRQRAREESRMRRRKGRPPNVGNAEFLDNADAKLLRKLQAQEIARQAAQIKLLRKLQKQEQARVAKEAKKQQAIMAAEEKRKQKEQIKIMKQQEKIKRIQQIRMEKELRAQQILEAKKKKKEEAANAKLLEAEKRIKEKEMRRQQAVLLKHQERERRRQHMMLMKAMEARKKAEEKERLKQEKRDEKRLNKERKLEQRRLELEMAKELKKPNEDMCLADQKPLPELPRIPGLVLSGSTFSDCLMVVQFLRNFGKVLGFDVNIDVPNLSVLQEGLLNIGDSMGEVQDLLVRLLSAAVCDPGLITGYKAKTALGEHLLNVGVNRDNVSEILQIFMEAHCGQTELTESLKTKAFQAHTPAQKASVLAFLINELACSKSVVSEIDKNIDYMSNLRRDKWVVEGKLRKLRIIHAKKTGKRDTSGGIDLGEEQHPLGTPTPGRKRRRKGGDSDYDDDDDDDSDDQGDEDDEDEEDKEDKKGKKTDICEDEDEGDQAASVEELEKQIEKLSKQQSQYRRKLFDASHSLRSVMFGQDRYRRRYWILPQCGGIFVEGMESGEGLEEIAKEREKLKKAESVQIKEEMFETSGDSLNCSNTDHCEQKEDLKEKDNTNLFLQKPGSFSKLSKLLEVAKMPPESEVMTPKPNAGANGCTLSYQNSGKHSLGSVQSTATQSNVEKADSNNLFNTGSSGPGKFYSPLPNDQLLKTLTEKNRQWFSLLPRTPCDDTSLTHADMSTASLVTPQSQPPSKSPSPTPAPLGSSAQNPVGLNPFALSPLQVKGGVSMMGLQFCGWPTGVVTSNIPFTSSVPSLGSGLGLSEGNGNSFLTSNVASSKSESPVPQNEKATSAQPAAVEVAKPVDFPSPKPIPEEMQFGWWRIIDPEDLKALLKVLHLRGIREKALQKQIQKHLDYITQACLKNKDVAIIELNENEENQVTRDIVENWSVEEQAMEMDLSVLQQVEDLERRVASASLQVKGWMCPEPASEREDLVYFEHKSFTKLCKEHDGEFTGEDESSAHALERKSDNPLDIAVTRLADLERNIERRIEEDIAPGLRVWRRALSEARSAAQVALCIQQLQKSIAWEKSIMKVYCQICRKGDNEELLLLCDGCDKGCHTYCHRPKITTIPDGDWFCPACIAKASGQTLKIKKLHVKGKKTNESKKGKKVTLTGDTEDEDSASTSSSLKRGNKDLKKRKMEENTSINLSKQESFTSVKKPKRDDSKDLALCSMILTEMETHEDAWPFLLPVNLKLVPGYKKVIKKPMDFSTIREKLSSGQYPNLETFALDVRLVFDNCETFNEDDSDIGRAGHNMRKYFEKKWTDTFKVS
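Protein-peptide AlphaScreen: BAZ2B 50 nM, b-H3K14Ac 50 nM, 1x PBS pH 7.4 + 0.01% Tween-20. Preincubation 30 min RT; cpd 30 min RT (top 110 uM); beads 20 min RT, light-protected.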
PLK1 PBD block: qHTS for Inhibitors of PLK1-PDB (polo-like kinase 1 - polo-box domain): Primary Screen; Serine/threonine-protein kinase PLK1 (Homo sapiens), P53350; Plk1 PBD binding of FITC phosphopeptide, fluorescence polarization; Potency, µM, without a hit: max response, negative = inhibition, usual class: inhibitors; 2.8% of 360,000 active; AID 720504, 2013; also: series mostly up to about 57 µM; % is scaled to controls: 0 for no effect and ±100 for the full control effect; nearly all actives have a fitted effect of over 65% in size
Active calls of the source: *; u = inconclusive; x = no result given; [ ] = remark or other dose. Calls follow the shape of the dose curve; as a rule, active = well fitted curve in the direction sought with a large enough effect; inconclusive = small, poorly fitted or top-dose-only effect, or another doubt; inactive = no such curve, though single readings can be large; an effect the other way counts as inactive or inconclusive. Potency is read from the fitted curve at half-maximal effect.

SMILES	G9a block	JMJD2A Tudor inh	Sfp PPTase inh	HP1b chromo inh	BAZ2B block	PLK1 PBD block
O=C(NC(=S)Nc1ccccc1Cl)c1ccco1	-6%	-11%	-13%	5%	6%	-10%
CCOC(=O)C1CCN(S(=O)(=O)c2nc3nc(C)cc(C)n3n2)CC1	2%[12.7 µM]	-18%[11.4 µM]	14%	-16%	1%	30µM*
O=C(O)c1ccc(-n2cccc2/C=C2/NC(=O)N(c3cccc(Cl)c3)C2=O)cc1	8.9µM*	20µM*	u	u	16µM*	27µM*
Brc1ccccc1/C=N/Nc1ccc2ccccc2n1	-14%[59 µM]	-24%	40µM*	26%	-10%	-7%
CCOc1ccc(CNC(=O)c2ccc3c(c2)c(C)c(C)n3C)cc1	-48%[59 µM]	u	x	-11%	40µM*	x
O=C(N/N=C(\c1ccccc1)c1ccccn1)c1cccc([N+](=O)[O-])c1	-1%	u	11%	20%	25µM*	2%
Cc1ccnc(NC(=O)CSc2nnc3c(n2)[nH]c2ccccc23)c1	u	x	-2%	x	-29%	x
COC(=O)c1ccc(N2C(=O)Cc3cc(OC)c(OC)cc3C2c2ccc(F)cc2)cc1 (stereo unspecified)	u	-34%	x	-11%	-27%	x
Cc1nc(N2N=C(c3ccc(Cl)cc3)CC2c2ccco2)sc1C(=O)N(C)C (stereo unspecified)	-3%	16%	25µM*	95%	15%	-14%
O=C(O)CC/C(=N/NC(=O)c1cccs1)c1ccccc1	2%[59 µM]	-10%	12%	29%	11%	-2%
CC(C)O/C(=N\S(=O)(=O)c1ccc(Cl)cc1)c1ccccc1	10%[59 µM]	30%	10%	96%	7%	3%
O=C(Cn1cnc([N+](=O)[O-])c1)NCCc1ccccc1	28µM*	-8%	5%	21%	-29%	-1%
O=C(Nc1nccs1)c1ccc2c(=O)n3c(nc2c1)CCCCC3	3%	-14%	17%	36%	14%	-22%
CS(=O)(=O)C1=NSC2=NC(=O)/C(=C\c3ccc(-c4ccccc4)o3)C(=N)N21	50µM*	x	-13%	x	-6%	x
Cn1c(CNC(=O)C(Cc2ccccc2)NC(=O)c2cccc(F)c2)cc(=O)n(C)c1=O (stereo unspecified)	1%	-30%	11%	6%	1%	27µM*
Cc1ccc(CN(C)C(=O)c2ccc3c(c2)NC(=O)CS3)o1	u	-22%[11.4 µM]	32µM*	-13%	-23%	u
Nc1nc(N2CCN(C/C=C/c3ccccc3)CC2)nc2ccccc12	u	-16%[11.4 µM]	-2%	26%	-37%	27µM*
COc1ccc(N2CCN(CCNC(=O)Nc3ccc([N+](=O)[O-])cc3OC)CC2)cc1	45µM*	50µM*	5%	u	u	-7%
Cc1cc(C)cc(NC(=O)CN2C(=O)CCc3cc(S(=O)(=O)N4CCCCC4)ccc32)c1	1%[59 µM]	-17%	x	40%	-18%	x
Cc1ccc(S(=O)(=O)N2CCN(C(=O)c3ccc(N4CCCC4)c([N+](=O)[O-])c3)CC2)cc1	-4%[12.7 µM]	u	-10%	-22%	u	-16%
COc1cc(/C=N/NC(=O)/C(=C\c2ccc([N+](=O)[O-])cc2)NC(=O)c2ccccc2)cc(OC)c1O	45µM*	u	-17%	2%	-37%	-7%
